# Laboratory results taken from ChEMBL document CHEMBL4513146, “CO-ADD screening of Karazin Kharkiv National University (Ukraine) compounds”.
# Measured potencies and affinities stand elsewhere.
# Legend:
# Staphylococcus aureus = settings: Concentration 32 ug.mL-1;; ASSAY_TEST Inhibition of Bacterial Growth; detection method Absorption (OD600); MEDIA CAMHB; plate type 384well; NBS; CORNING #3640; time 18 hr
# Escherichia coli = settings: Concentration 32 ug.mL-1;; ASSAY_TEST Inhibition of Bacterial Growth; detection method Absorption (OD600); MEDIA CAMHB; plate type 384well; NBS; CORNING #3640; time 18 hr
SMILES,Inhibition (Staphylococcus aureus) [%],Inhibition (Escherichia coli) [%]
Cc1ccc(-c2ccc3nnc(CCC(=O)NCc4cccc(Br)c4)n3n2)cc1C,4.83,-5.02
COc1ccc(NC(=O)Cn2nc3c(Oc4ccccc4)nccn3c2=O)cc1,9.87,-1.88
COc1cccc(-n2ccn3c(SCC(=O)Nc4ccc(OC)c(OC)c4)nnc3c2=O)c1,14.09,-2.6
CC(C)(C)NC(=O)Cn1nc2n(Cc3cccs3)c(=O)c3sccc3n2c1=O,-26.19,-5.05
CCc1nnc2c(SCC(=O)Nc3ccc(C(=O)OC)cc3)nc3ccccc3n12,1.34,-1.9
Cc1ccc(CNC(=O)c2ccc3nn(CC(=O)Nc4ccc(C(F)(F)F)cc4)c(=O)n3c2)cc1,-2.47,-0.22
COc1ccc(NC(=O)Cn2nc3c(SCc4ccc(Cl)cc4)nccn3c2=O)cc1,4.07,-0.18
CC(C)c1nnc2c(=O)n(CC(=O)Nc3ccc(Br)cc3)c3ccccc3n12,9.7,7.11
Cc1cc2nn(CC(=O)NCc3ccccc3)c(=O)n2c(Nc2ccc(C)c(F)c2)n1,-14.43,-0.54
CCCCn1c(=O)c2sccc2n2c(=O)n(CC(=O)NC(C)CC)nc12 (configuration not stated),-5.96,-9.68
O=C(Cn1nc2ccc(SC3CCCCC3)nn2c1=O)Nc1ccc(F)c(F)c1,-4.22,-6.38
Cc1cc(C)cc(N(Cc2cc(C)ccc2C)S(=O)(=O)c2cccn3c(C)nnc23)c1,6.88,-2.32
COc1ccc(NC(=O)Cn2nc3c(Oc4cccc(OC)c4)nccn3c2=O)cc1,14.33,-3.37
Cc1ccc(NC(=O)Cn2nc3ccc(SC(C)C)nn3c2=O)c(Cl)c1,-9.9,1.89
CCOc1ccc(-c2nc(CSc3nc4ccccc4n4c(C(C)C)nnc34)c(C)o2)cc1,-10.96,-11.72
Cc1ccc(-c2ccc3nn(CC(=O)Nc4ccccc4)c(=O)n3n2)cc1C,3.99,-8.76
Cc1cccc(C)c1NC(=O)Cn1nc2c3c4c(sc3ncn2c1=O)CCCC4,7.51,-3.38
Cc1ccccc1CN(c1ccc(Cl)cc1)S(=O)(=O)c1cccn2c(C)nnc12,11.54,1.89
Cc1cc2nn(CC(=O)Nc3ccc(F)cc3Cl)c(=O)n2c(Nc2ccccc2C)n1,-3.09,-11.67
Cc1cc(C)c(C(=O)CSc2nnc3c(=O)n(-c4ccc(F)c(F)c4)ccn23)cc1C,17,-3.21
CCCCN(C)c1ccc2nnc(CCc3nc(-c4cccc(Br)c4)no3)n2n1,7.62,-1.77
COc1ccccc1Cn1c(=O)c2sccc2n2c(=O)n(CC(=O)c3ccc(C)cc3C)nc12,-4.72,-4.83
CCC(Sc1nnc2c(=O)n(-c3ccccc3)ccn12)C(=O)Nc1cc(F)ccc1F (configuration not stated),6.45,-6.05
Cc1ccc(-c2cc3c4nn(CC(=O)NCc5ccccc5)c(=O)n4ccn3n2)cc1C,-8,-9.14

SMILES,Inhibition (Staphylococcus aureus) [%],Inhibition (Escherichia coli) [%]
Cc1ccc(-c2ccc3nn(CC(=O)N4CCN(c5ccccc5)CC4)c(=O)n3n2)cc1C,8.01,2.66
COc1cccc(NC(=O)Cn2nc3ccc(-c4ccc(C)c(C)c4)nn3c2=O)c1,-14.65,-17.62
Cc1cccc(-c2nc(CSc3nc4ccccc4n4c(C)nnc34)c(C)o2)c1,9.9,1.23
Cc1cccc(Sc2nccn3c(=O)n(CC(=O)Nc4ccc(Br)cc4C)nc23)c1,8.48,-5.33
Cc1ccc(NC(=O)Cn2nc3c(SCc4ccc(Cl)cc4)nccn3c2=O)c(C)c1,10.91,-3.69
Cc1ccccc1N1CCN(c2nccn3c(=O)n(CC(=O)NCc4ccc(Cl)cc4)nc23)CC1,13.83,-3.79
CC(C)CCNC(=O)Cn1nc2n(Cc3ccco3)c(=O)c3sccc3n2c1=O,8.27,0.93
O=C(Cn1nc2c(Sc3ccccc3)nccn2c1=O)Nc1ccc2c(c1)OCO2,-26.09,0.44
CCc1ccc(Cn2c(=O)c3sccc3n3c(=O)n(Cc4c(F)cccc4Cl)nc23)cc1,3.47,-8.75
Cc1ccc(-c2ccc3nn(CC(=O)Nc4c(C)cccc4C)c(=O)n3n2)cc1C,-0.95,-11.36
Cc1ccccc1Oc1nccn2c(=O)n(CC(=O)Nc3ccc(C(C)C)cc3)nc12,-1.76,-10.99
CCC(Sc1nnc2c(=O)n(-c3cccc(OC)c3)ccn12)C(=O)Nc1ccccc1C (configuration not stated),-3.13,-2.17
COc1cc(NC(=O)Cn2nc3n(CCc4ccccc4)c(=O)c4ccccc4n3c2=O)cc(OC)c1,8.09,-2.27
Cc1cc2nn(CC(=O)Nc3cc(F)ccc3C)c(=O)n2c(Nc2ccc(F)cc2)n1,4.25,-5.18
O=c1c2nnc(-c3ccc([N+](=O)[O-])cc3)n2ccn1-c1ccc(F)c(F)c1,-6.17,-1.2
CCOC(=O)c1ccc(NC(=O)Cn2nc3c4cc(-c5ccc(Cl)cc5)nn4ccn3c2=O)cc1,1.13,-5.39
COc1ccccc1-n1ccn2c(SCc3ccc(C)cc3)nnc2c1=O,4.53,-10.18
COc1cccc(Oc2nccn3c(=O)n(CC(=O)NCc4ccccc4Cl)nc23)c1,11.84,2.87
CC(C)Cn1c(=O)c2sccc2n2c(=O)n(CC(N)=O)nc12,-15.52,-14.55
Cc1ccc(Cn2nc3c(=O)n(-c4ccc(C)c(C)c4)ccn3c2=O)cc1,14.06,-0.87
COc1ccccc1NC(=O)Cn1nc2c3cc(-c4ccc(Cl)cc4)nn3ccn2c1=O,5.68,-3.99
CCC(Sc1nnc2c(=O)n(-c3cccc(OC)c3)ccn12)C(=O)Nc1cc(C)ccc1C (configuration not stated),5.06,-5.33
CC(C)NC(=O)CSc1nnc2c(=O)n(Cc3ccc(F)cc3)ccn12,-0.55,-7.51
COc1ccc(N(Cc2cccc(Cl)c2)S(=O)(=O)c2ccc3nncn3c2)cc1,-10.84,-8.34

SMILES,Inhibition (Staphylococcus aureus) [%],Inhibition (Escherichia coli) [%]
O=C(Cn1nc2c(Sc3cccc(F)c3)nccn2c1=O)Nc1cccc(C(F)(F)F)c1,12.33,-0.7
CCc1nnc2c(S(=O)(=O)N(Cc3cc(F)cc(F)c3)c3cccc(F)c3)cccn12,2.06,-5.05
Cc1ccc(NC(=O)CSc2nc3ccccc3n3c(C(C)C)nnc23)c(Cl)c1,-3.19,-0.25
COc1cccc(Oc2nccn3c(=O)n(CC(=O)Nc4ccccc4C(F)(F)F)nc23)c1,13.2,-0.25
COc1cc(OC)c(NC(=O)Cn2nc3c4c5c(sc4ncn3c2=O)CC(C)CC5)cc1Cl (configuration not stated),7.09,1.97
COc1ccc(CN(c2ccc(F)cc2)S(=O)(=O)c2ccc3nnc(C)n3c2)cc1F,-10.32,-13.96
Cc1ccc(-c2ccc3nn(Cc4ccc5c(c4)OCO5)c(=O)n3n2)cc1C,-7.66,-8.33
CC(C)c1nnc2c(=O)n(CC(=O)Nc3ccc(F)cc3)c3ccccc3n12,20.52,5.44
COc1ccc(C(=O)CSc2nnc3c(=O)n(-c4ccc(Br)cc4)ccn23)cc1,17.48,2.13
COc1ccc(NC(=O)c2ccc3nn(CC(=O)Nc4ccccc4C(F)(F)F)c(=O)n3c2)cc1,9.89,-3.73
COc1ccc(-c2cc3c4nn(CC(=O)Nc5ccc(C)c(C)c5)c(=O)n4ccn3n2)cc1,9.35,6.79
COc1ccc(NC(=O)Cn2nc3c4cc(-c5ccc(F)cc5)nn4ccn3c2=O)c(OC)c1,8.82,-0.75
O=C(Cn1nc2c(N3CCOCC3)nccn2c1=O)NCc1ccc(Cl)cc1,9.06,3.48
Cc1ccc(-c2cc3c4nn(CC(=O)Nc5ccccc5F)c(=O)n4ccn3n2)cc1C,-4,-9.57
O=C(CSc1nnc2c(=O)n(-c3ccc(Br)cc3)ccn12)Nc1cccc(F)c1,9.13,-1.52
Cc1cc(Nc2ccc(F)cc2)nc2nn(CCc3ccccc3)c(=O)n12,4.62,-5.44
Cc1c(Cl)cccc1-n1ccn2c(=O)n(Cc3cccc(Cl)c3)nc2c1=O,7.64,-4.76
Cc1cccc(CN(c2ccc(Cl)cc2)S(=O)(=O)c2cccn3c(C)nnc23)c1,13.75,2.16
Cc1ccc(-c2cc3c4nn(CC(=O)NCc5ccccc5Cl)c(=O)n4ccn3n2)cc1C,0.72,0.46
CC(C)CCNC(=O)Cn1nc2n(CC(C)C)c(=O)c3sccc3n2c1=O,4.95,-1.56
CCCN(C)c1nccn2c(=O)n(CC(=O)Nc3cccc(C(F)(F)F)c3)nc12,6.48,3.02
CC(C)c1nnc2c(=O)n(CC(=O)Nc3ccc(Br)cc3F)c3ccccc3n12,7.11,1.53
Cc1ccc(C)c(NC(=O)Cn2nc3ccc(-c4ccc(C)c(C)c4)nn3c2=O)c1,-1.85,-17.07
